Source: PubChem BioAssay
Calls of active or inactive are those of the source.

Assays:
[1] = system: Plasmodium falciparum Sir2 (PF13_0152, Sir2A); assay: pfSir2 binders on small-molecule microarrays, primary screen, biochemical, small-molecule microarray, 635 nm fluorescence (AID 1098); conditions: small-molecule microarray binding, fluorescence 635 nm; higher = more signal;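 further: score merges spot fluorescence intensity with its signal-to-noise ratio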
[2] = small-molecule microarray binders of probe aDKK1, primary screen, biochemical, biotinylated probe, 635/667 nm fluorescence (AID 1099); conditions: higher = more signal;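 further: score merges 667nm spot fluorescence with signal to noise across triplicate slides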
[3] = small-molecule microarray binders of probe aCHRDL2, primary screen, biochemical, biotinylated probe, 635/667 nm fluorescence (AID 1100); conditions: higher = more signal
[4] = splicing luciferase reporter signal modulators, primary screen, spliceosome inhibition project, cell-based, HEK293, splice +/- reporter (AID 1101); conditions: luminescence, 24 h, higher = more signal, called active from +8 up or from −8 down;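 further: HEK293 cells carrying a splicing-competent luciferase reporter gene; test concentration not given here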
[5] = target: Fibroblast growth factor 10 (Homo sapiens) (UniProt O15520); assay: FGF10 binders on small-molecule microarrays, primary screen, biochemical, small-molecule microarray, 635 nm fluorescence (AID 1102); conditions: FGF10 binding, fluorescence 635 nm, higher = more signal
[6] = system: glycogen synthase kinase-3 (GSK3A per assay name; protocol says GSK3B); assay: GSK3 binders on small-molecule microarrays, primary screen, biochemical, small-molecule microarray, 635 nm fluorescence, GSK3A (AID 1103); conditions: small-molecule microarray binding, fluorescence 635 nm; higher = more signal; further: the record names both GSK3A and GSK3B
[7] = target: Epidermal growth factor receptor (Homo sapiens) (UniProt P00533); assay: EGFR binders on small-molecule microarrays, primary screen, biochemical, small-molecule microarray, 635 nm fluorescence (AID 1104); conditions: EGFR binding, higher = more signal;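 further: score merges 667 nm emission intensity with spot signal to noise over triplicate slides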
[8] = target: Follistatin-related protein 3 (Homo sapiens) (UniProt O95633); assay: FSTL3 binders on small-molecule microarrays, primary screen, biochemical, small-molecule microarray, 635 nm fluorescence (AID 1105); conditions: FSTL3 binding, higher = more signal;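 further: score merges emission near 667 nm and signal to noise per printed spot across three slides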
[9] = target: Dickkopf-related protein 1 (Homo sapiens) (UniProt O94907); assay: DKK1 binders on small-molecule microarrays, primary screen, biochemical, small-molecule microarray, 635 nm fluorescence scan (AID 1106); conditions: DKK1 binding, higher = more signal;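 further: score merges emission near 667 nm with signal to noise over three replicate slides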
[10] = system: Inhibin beta A chain (activin A); assay: INHBA (activin A) binders on microarrays, primary screen, biochemical, small-molecule microarray, 635 nm fluorescence scan (AID 1107); conditions: small-molecule microarray binding, higher = more signal;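 further: mouse activin A protein probed at 4.33 µg/mL on printed slides; score merges bound-protein fluorescence near 667 nm with spot signal-to-noise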
[11] = system: Human papillomavirus type 1a protein E7 (residues 44-93); assay: HPV1a E7 fragment binders on microarrays, primary screen, biochemical, small-molecule microarray, residues 44-93, 635 nm fluorescence (AID 1108); conditions: small-molecule microarray binding, fluorescence 635 nm; higher = more signal;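 further: E7 fragment applied at 1 µg/mL in TBST for 1 h at 4 C; score combines spot fluorescence with its signal to noise ratio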
[12] = modulators of HCV replicon luciferase signal, primary screen, HCV replication inhibitor project, Huh7 cells, luciferase reporter (AID 1109); conditions: 48 h, higher = more signal;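 further: huh7 hepatoma cells harbouring a luciferase neomycin HCV replicon reporter; luciferase luminescence as measure of HCV replicon replication; test concentration not given here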
[13] = target: Left-right determination factor 2 (Homo sapiens) (UniProt O00292); assay: LEFTY2 binders on small-molecule microarrays, primary screen, biochemical, small-molecule microarray, 635 nm fluorescence scan (AID 1110); conditions: LEFTY2 binding, higher = more signal
[14] = target: Calmodulin-1 (Homo sapiens) (UniProt P0DP23); assay: CALM1 binders on microarrays, EGTA buffer, profiling panel, biochemical, small-molecule microarray, Cy5-labelled CALM1 (AID 1111); conditions: Cy5-CALM1 binding fluorescence, higher = more signal;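 further: labelled calmodulin applied in Tris saline Tween buffer holding calcium plus EGTA and DTT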
[15] = target: Calmodulin-1 (Homo sapiens) (UniProt P0DP23); assay: calcium-bound CALM1 binders on microarrays, profiling panel, artefact control for SMM control-protein annotation, biochemical, small-molecule microarray, Cy5-labelled CALM1, plus calcium (AID 1112); conditions: Cy5-CALM1 binding fluorescence, higher = more signal;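 further: score merges spot fluorescence with signal to noise from triplicate slides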
[16] = small-molecule microarray binders of probe aWnt5a, primary screen, biochemical, biotinylated probe, 635/667 nm fluorescence (AID 1113); conditions: higher = more signal;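 further: score merges 667 nm fluorescence intensity with signal-to-noise per printed feature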
[17] = small-molecule microarray binders of probe aShh, primary screen, biochemical, biotinylated probe, 635/667 nm fluorescence (AID 1114); conditions: higher = more signal;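 further: probe is biotin-labelled aShh protein from a stem cell growth factor screen; measures binding of labelled protein to compounds printed on the slide; score merges feature fluorescence at 667 nm with signal-to-noise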
[18] = small-molecule microarray binders of probe aNog, primary screen, biochemical, biotinylated probe, 635/667 nm fluorescence (AID 1115); conditions: higher = more signal;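 further: probe is biotinylated aNog protein used at 0.15 µg/mL for 1 h at 4 C; z-score combines 667 nm fluorescence of each spot with its signal to noise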
[19] = target: Torsin-1A-interacting protein 1 (Homo sapiens) (UniProt Q5JTV8); assay: LAP1 binders from COS7 cell lysate, primary screen, small-molecule microarray, 635/667 nm fluorescence (AID 1116); conditions: COS7-hLAP1 lysate binding, 635 nm fluorescence, higher = more signal
[20] = target: Alpha-bungarotoxin (Bungarus multicinctus) (UniProt P60615); assay: alpha-bungarotoxin binders on microarray, profiling panel, artefact control for SMM control protein annotation, biochemical, small-molecule microarray, Alexa647 label, 635/667 nm fluorescence (AID 1117); conditions: alpha-BTX-A647 binding fluorescence, higher = more signal
Chain of Alpha-bungarotoxin (Bungarus multicinctus) (P60615 whole entry, looked up): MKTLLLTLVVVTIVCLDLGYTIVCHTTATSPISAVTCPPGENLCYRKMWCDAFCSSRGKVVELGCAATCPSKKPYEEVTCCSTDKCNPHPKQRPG

Chain of Epidermal growth factor receptor (Homo sapiens) (P00533 whole entry, looked up): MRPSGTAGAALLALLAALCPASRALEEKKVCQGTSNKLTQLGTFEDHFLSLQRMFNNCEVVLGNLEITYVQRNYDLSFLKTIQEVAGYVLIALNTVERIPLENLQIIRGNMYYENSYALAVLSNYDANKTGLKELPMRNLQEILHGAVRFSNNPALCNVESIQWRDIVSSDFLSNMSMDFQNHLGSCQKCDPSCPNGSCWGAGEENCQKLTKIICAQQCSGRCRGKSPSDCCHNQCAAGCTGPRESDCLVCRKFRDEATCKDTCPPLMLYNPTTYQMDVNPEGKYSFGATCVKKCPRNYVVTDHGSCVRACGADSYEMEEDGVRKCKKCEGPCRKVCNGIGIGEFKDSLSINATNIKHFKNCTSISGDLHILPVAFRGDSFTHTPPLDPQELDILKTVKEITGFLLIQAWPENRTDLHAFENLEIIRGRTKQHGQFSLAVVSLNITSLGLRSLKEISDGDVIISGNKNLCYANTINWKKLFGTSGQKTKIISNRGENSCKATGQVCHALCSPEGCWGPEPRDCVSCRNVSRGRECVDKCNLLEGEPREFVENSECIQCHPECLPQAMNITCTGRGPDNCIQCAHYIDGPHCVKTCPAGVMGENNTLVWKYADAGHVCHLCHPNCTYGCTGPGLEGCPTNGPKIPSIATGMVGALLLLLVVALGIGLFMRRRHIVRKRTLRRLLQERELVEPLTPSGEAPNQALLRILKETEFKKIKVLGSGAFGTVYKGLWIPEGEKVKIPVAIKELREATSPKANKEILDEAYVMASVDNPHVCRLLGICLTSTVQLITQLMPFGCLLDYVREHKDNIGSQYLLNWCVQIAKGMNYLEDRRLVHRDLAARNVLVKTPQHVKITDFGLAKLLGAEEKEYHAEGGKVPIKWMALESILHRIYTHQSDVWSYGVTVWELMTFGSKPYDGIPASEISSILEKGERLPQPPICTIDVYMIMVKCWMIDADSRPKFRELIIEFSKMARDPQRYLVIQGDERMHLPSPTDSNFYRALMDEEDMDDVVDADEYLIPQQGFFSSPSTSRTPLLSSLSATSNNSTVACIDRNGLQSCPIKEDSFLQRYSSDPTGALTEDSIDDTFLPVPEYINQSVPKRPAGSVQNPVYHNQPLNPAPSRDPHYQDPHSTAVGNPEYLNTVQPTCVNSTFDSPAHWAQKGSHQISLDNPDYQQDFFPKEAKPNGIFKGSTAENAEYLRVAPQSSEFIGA
Chain of Fibroblast growth factor 10 (Homo sapiens) (O15520 whole entry, looked up): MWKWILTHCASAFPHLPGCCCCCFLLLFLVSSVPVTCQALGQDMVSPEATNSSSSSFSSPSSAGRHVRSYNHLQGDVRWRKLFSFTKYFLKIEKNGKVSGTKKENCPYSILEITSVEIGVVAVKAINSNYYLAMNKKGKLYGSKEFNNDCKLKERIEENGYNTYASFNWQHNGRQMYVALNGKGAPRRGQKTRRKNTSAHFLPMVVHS
Chain of Left-right determination factor 2 (Homo sapiens) (O00292 whole entry, looked up): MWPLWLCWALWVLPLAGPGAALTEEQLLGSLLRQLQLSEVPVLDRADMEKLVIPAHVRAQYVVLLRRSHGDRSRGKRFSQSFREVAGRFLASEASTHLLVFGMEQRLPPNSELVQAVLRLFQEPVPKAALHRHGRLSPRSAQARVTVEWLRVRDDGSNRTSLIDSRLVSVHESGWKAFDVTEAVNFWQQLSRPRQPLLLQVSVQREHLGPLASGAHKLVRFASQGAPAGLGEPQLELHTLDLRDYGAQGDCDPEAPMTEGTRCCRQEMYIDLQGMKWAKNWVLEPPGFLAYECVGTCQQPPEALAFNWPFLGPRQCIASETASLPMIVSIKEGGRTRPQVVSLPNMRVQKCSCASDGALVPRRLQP
Chain of Torsin-1A-interacting protein 1 (Homo sapiens) (Q5JTV8 whole entry, looked up): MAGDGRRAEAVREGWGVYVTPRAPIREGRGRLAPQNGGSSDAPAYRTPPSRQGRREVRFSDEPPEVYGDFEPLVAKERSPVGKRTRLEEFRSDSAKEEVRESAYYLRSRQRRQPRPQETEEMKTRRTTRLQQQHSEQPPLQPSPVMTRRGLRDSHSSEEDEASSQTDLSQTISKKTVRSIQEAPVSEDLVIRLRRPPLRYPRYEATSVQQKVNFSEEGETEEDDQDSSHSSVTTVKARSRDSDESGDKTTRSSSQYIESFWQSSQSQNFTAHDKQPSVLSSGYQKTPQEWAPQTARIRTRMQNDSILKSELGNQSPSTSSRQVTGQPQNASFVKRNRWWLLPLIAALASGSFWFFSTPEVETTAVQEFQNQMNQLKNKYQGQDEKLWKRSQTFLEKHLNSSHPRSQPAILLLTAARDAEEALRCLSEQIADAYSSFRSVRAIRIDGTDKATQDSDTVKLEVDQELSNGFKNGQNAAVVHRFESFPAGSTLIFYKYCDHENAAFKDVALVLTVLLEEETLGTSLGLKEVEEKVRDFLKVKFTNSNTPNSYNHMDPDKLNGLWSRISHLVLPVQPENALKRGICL
Chain of Follistatin-related protein 3 (Homo sapiens) (O95633 whole entry, looked up): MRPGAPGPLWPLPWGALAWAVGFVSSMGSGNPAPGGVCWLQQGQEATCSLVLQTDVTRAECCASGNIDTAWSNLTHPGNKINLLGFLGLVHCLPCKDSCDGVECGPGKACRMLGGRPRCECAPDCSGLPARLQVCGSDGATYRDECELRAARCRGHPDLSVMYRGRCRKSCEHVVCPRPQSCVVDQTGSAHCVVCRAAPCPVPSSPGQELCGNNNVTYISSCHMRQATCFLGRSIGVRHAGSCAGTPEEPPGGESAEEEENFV
Chain of Dickkopf-related protein 1 (Homo sapiens) (O94907 whole entry, looked up): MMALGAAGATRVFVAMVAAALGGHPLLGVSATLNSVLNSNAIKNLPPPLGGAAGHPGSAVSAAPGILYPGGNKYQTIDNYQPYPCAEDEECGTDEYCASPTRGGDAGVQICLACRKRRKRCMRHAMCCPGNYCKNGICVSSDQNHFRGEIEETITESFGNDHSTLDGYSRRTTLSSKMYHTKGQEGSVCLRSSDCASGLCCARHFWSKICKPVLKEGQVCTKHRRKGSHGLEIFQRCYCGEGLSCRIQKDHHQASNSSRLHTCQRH

| SMILES | composite z-score [1] | composite z-score [2] | composite z-score [3] | z-score [4] | composite z-score [5] | composite z-score [6] | composite z-score [7] | composite z-score [8] | composite z-score [9] | composite z-score [10] | composite z-score [11] | z-score [12] | composite z-score [13] | composite z-score [14] | composite z-score [15] | composite z-score [16] | composite z-score [17] | composite z-score [18] | composite z-score [19] | composite z-score [20] |
| --- | --- | --- | --- | --- | --- | --- | --- | --- | --- | --- | --- | --- | --- | --- | --- | --- | --- | --- | --- | --- |
| C=CCN1C(=O)[C@]2(O[C@H](CCO)[C@@H]([Si](C)(C)c3ccc(OC)cc3)[C@@H]2C)c2cc(NC(=O)c3ccc(OC)cc3)ccc21 | 0.527 | -0.19 | -0.525 | -2.1 (inactive) | 0.468 | 0.448 | 0.484 | 1.23 | 0.682 | 0.982 | 1.12 | -5.1 | 0.391 | 0.0503 | 0.631 | -0.102 | -0.0553 | -0.0184 | 0.336 | 0.732 |
| Cc1c(NC(=O)/C(C#N)=C/c2ccccc2Cl)c(=O)n(-c2ccccc2)n1C | 0.633 | -0.258 | -0.0592 | -0.378 (inactive) | 0.185 | -0.046 | 0.139 | 0.361 | 0.491 | 0.395 | -0.11 | 0.614 | 0.453 | 1.01 | -0.154 | -0.0377 | -0.588 | -0.226 | 0.858 | 0.42 |
| C=CCC(OC(C)=O)[C@@H]1[C@@H](N(Cc2ccc(-c3cccc(C(F)(F)F)c3)o2)C(=O)Cc2ccc(OC)cc2)c2cc(OCCCO)ccc2N1C(=O)Cc1ccc2ccccc2c1 (stereo not given in full) | 0.946 | -0.178 | 0.406 | -1.16 (inactive) | -0.0775 | -0.953 | -0.749 | -0.475 | -0.274 | 0.613 | -0.763 | 0.685 | -0.429 | -0.472 | -0.427 | -0.0383 | -0.206 | -0.463 | -0.33 | 0.553 |
| NCCCCCNC(=O)[C@H]1C[C@H]2C(=O)N[C@@H](Cc3ccccc3)C(=O)N2[C@H]1c1ccc(O)cc1 | 1.16 | 1.42 | 0.937 | 0.195 (inactive) | -0.0576 | 0.431 | -0.381 | 0.275 | 0.224 | 1.39 | 1.05 | 0.0505 | 0.202 | 2.24 | 1.14 | 0.183 | 0.596 | 0.859 | 0.456 | 0.949 |
| COc1ccc([Si](C)(C)[C@@H]2[C@@H](CC(=O)N3Cc4ccccc4C[C@H]3CO)O[C@]3(C(=O)N(c4ccccc4)c4ccccc43)[C@H]2C)cc1 | 2.04 | 0.713 | 0.449 | -0.0709 (inactive) | 1.09 | 1.26 | 0.799 | 1.37 | 1.1 | 0.816 | 1.38 | -4.41 | 0.671 | 1.75 | 1.36 | 0.418 | 0.293 | 1.14 | 0.553 | 1.26 |
| C=C(/C(=C/C[C@H](OC(=O)c1ccncc1)c1cccc(OCCO)c1)c1cnc2ccccc2c1)C(C)C | 0.411 | -0.0011 | 0.454 | -1.46 (inactive) | 1.47 | 1.18 | 0.539 | 1.51 | 0.739 | 1.68 | 0.589 | -4.47 | 0.67 | 0.127 | -0.412 | -0.0236 | -0.0011 | 0.0215 | 2.85 | 3.56 |
| COc1ccc(C(O)C2C=CC3C(=O)N(c4ccccc4)C(=O)C3N2Nc2ccccc2F)cc1 (stereo not given) | 1.47 | 0.447 | 1 | 0.747 (inactive) | 0.111 | 0.102 | -0.296 | 0.0817 | -0.81 | 0.685 | 0.726 | -0.139 | -0.591 | 0.528 | 0.062 | -0.0991 | 0.0062 | 0.853 | 0.982 | 1.01 |
| COc1ccc([Si](C)(C)[C@H]2[C@H](CC(=O)N3Cc4ccccc4C[C@H]3CO)O[C@@]3(C(=O)N(Cc4ccc(N5C(=O)c6cccc7cccc5c67)cc4)c4ccccc43)[C@@H]2C)cc1 | 0.959 | -0.247 | -0.0288 | -0.91 (inactive) | 0.884 | 1.28 | 0.868 | 1.31 | 0.879 | 0.473 | 1.3 | -3.26 | 0.952 | 0.732 | 0.049 | -0.124 | -0.279 | -0.49 | 1.65 | 0.609 |
| COCCOC(=O)N1C(=O)[C@@]2(c3cc(C#CCNC(N)=O)ccc31)[C@H](c1ccc(OCCO)cc1)N1[C@H](c3ccccc3)[C@H](c3ccccc3)OC(=O)[C@H]1[C@@H]2C(N)=O | 0.826 | 0.695 | 0.435 | 0.928 (inactive) | 0.748 | -0.0886 | 1.14 | 0.455 | 0.204 | 1.07 | 1.33 | -0.106 | 0.437 | 0.741 | 0.585 | -0.089 | 0.225 | 0.54 | 0.803 | 0.667 |
| CC(=O)NCCCC[C@@H]1NC(=O)[C@@H]2C[C@H](C(=O)NCCCCCCN)[C@H](c3cccc(OCCO)c3)N2C1=O | 1.04 | 0.504 | 0.61 | 0.248 (inactive) | 0.906 | 0.132 | -0.556 | -0.309 | -0.733 | 0.288 | 0.601 | -0.69 | -0.535 | 1.47 | 1.35 | -0.0519 | -0.0066 | -0.153 | 1.79 | 2.15 |
| CCOC(=O)C[C@H]1[C@H](OC(=O)c2ccccc2-c2ccccc2)[C@@H](NC(=O)c2ccc3ccccc3n2)c2cc(OCCCO)ccc2N1C(=O)c1ccccc1 | 0.459 | -0.269 | -0.46 | -0.407 (inactive) | 0.526 | 0.45 | 0.575 | 0.581 | 0.499 | 0.0428 | 1.29 | -1.7 | 0.487 | -0.0187 | -0.457 | -0.0519 | -0.248 | -0.347 | 0.291 | 0.414 |
